The source made the active and inactive calls. The calls were made as follows: active = hit-call score of the fitted dose curve at least 0.9, where 1 is the maximum; inactive = score below 0.9.

Data on four compounds can be found in PubChem BioAssay (EPA / NIEHS).

Read-out in assay [1]: urokinase plasminogen activator (uPA), PLAU (gene 5328)
As to the kind of experiment: BSK_KF3CT_uPA: BioMAP Diversity Plus: KF3CT Assay for urokinase plasminogen activator (uPA) Biomarker Activity (AID 2283075). To be noted: primary human keratinocytes with fibroblasts; actives raise or lower the signal. The method, boiled down: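 Values derive from bidirectional fitting against DMSO controls. Keratinocyte/foreskin fibroblast co-cultures received chemical; 24 h later uPA was detected by ELISA, with SRB total-protein staining in parallel wells for overt cytotoxicity.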

Read-out in assay [2]: CD40, CD40 (gene 958)
As to the kind of experiment: BSK_LPS_CD40: BioMAP Diversity Plus: LPS Assay for CD40 Biomarker Activity (AID 2283076). As to conditions: primary human HUVEC with PBMC; actives raise or lower the signal. The method, boiled down:
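HUVEC plus PBMC co-culture stimulated with LPS; CD40 quantified by ELISA 24 h after compound dosing. Fitting was bidirectional relative to DMSO. SRB staining of parallel cultures flagged overt cytotoxicity.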

Read-out in assay [3]: E-selectin (Homo sapiens) (UniProt P16581)
As to the kind of experiment: BSK_LPS_Eselectin: BioMAP Diversity Plus: LPS Assay for Eselectin Biomarker Activity (AID 2283077). To be noted: primary human HUVEC with PBMC; actives raise or lower the signal. Put shortly: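 Human umbilical vein endothelial cells co-cultured with PBMC under LPS stimulation; cell-surface E-selectin measured by ELISA 24 h after dosing. Change in either direction versus DMSO, with SRB total-protein staining in parallel cultures for cytotoxicity.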

Read-out in assay [4]: Interleukin-8 (IL8), CXCL8 (gene 3576)
As to the kind of experiment: BSK_LPS_IL8: BioMAP Diversity Plus: LPS Assay for Interleukin-8 (IL8) Biomarker Activity (AID 2283078). As to conditions: primary human HUVEC with PBMC; actives raise or lower the signal. Put shortly: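 Human umbilical vein endothelial cells co-cultured with PBMC, LPS-stimulated, exposed to compound for 24 h. IL-8 quantified by ELISA; fitted in both directions against DMSO, with SRB total-protein staining of parallel cultures for cytotoxicity.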

Read-out in assay [5]: Interleukin-1 alpha (IL1a), IL1A (gene 3552)
The assay is described as follows: BSK_LPS_IL1a: BioMAP Diversity Plus: LPS Assay for Interleukin-1 alpha (IL1a) Biomarker Activity (AID 2283080). To be noted: primary human HUVEC with PBMC; actives raise or lower the signal. Put shortly: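 Human umbilical vein endothelial cells co-cultured with PBMC and stimulated with LPS; IL-1a measured by ELISA 24 h after dosing. Bidirectional fitting against DMSO; cytotoxicity checked by SRB staining in parallel cultures.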

Read-out in assay [6]: Monocyte Chemoattractant Protein-1 (MCP1), CCL2 (gene 6347)
The assay is described as follows: BSK_LPS_MCP1: BioMAP Diversity Plus: LPS Assay for Monocyte Chemoattractant Protein-1 (MCP1) Biomarker Activity (AID 2283081).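 As to AC50: secreted MCP-1 protein quantified by ELISA in culture supernatant.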 To be noted: primary human HUVEC with PBMC; actives raise or lower the signal. The method, boiled down: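 Human umbilical vein endothelial cells co-cultured with PBMC, LPS-stimulated; secreted MCP-1 measured by ELISA 24 h after compound addition. Bidirectional curve fitting against DMSO baseline; SRB total-protein staining in parallel cultures for cytotoxicity.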

Assay [7] can be described thus: BSK_LPS_PGE2: BioMAP Diversity Plus: LPS Assay for Prostaglandin E2 (PGE2) Biomarker Activity (AID 2283082).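 As to AC50: secreted prostaglandin E2 measured by ELISA in LPS-stimulated co-culture.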 As to conditions: primary human HUVEC with PBMC; actives raise or lower the signal. Put shortly: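 ELISA read-out of PGE2 from human umbilical vein endothelial cells co-cultured with peripheral blood mononuclear cells under LPS, 24 h post-dose. Gain or loss of signal scored relative to DMSO baseline.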

Read-out in assay [8]: Macrophage colony-stimulating factor (MCSF), CSF1 (gene 1435)
The assay is described as follows: BSK_LPS_MCSF: BioMAP Diversity Plus: LPS Assay for Macrophage colony-stimulating factor (MCSF) Biomarker Activity (AID 2283083). As to conditions: primary human HUVEC with PBMC; actives raise or lower the signal. Put shortly:
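HUVEC–PBMC co-culture, M-CSF measured by ELISA 24 h after chemical dosing. Fitted in both directions relative to DMSO as negative control; overt cytotoxicity assessed by SRB total-protein staining in parallel cultures.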

Read-out in assay [9]: Tissue Factor, F3 (gene 2152)
As to the kind of experiment: BSK_LPS_TissueFactor: BioMAP Diversity Plus: LPS Assay for Tissue Factor Biomarker Activity (AID 2283084). To be noted: primary human HUVEC with PBMC; actives raise or lower the signal. Put shortly: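 Human umbilical vein endothelial cells co-cultured with PBMC were dosed with compound. Cell-surface CD142 was measured by ELISA 24 h later. Activity was fitted bidirectionally against DMSO, with SRB total-protein staining in parallel cultures for cytotoxicity.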

Read-out in assay [10]: Tumor necrosis factor (Homo sapiens) (UniProt P01375)
As to the kind of experiment: BSK_LPS_TNFa: BioMAP Diversity Plus: LPS Assay for Tumour Necrosis Factor alpha (TNFa) Biomarker Activity (AID 2283085).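 As to AC50: TNFa protein level quantified by ELISA in the co-culture.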 To be noted: primary human HUVEC with PBMC; actives raise or lower the signal. The method, boiled down:
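HUVEC/PBMC co-culture, LPS-stimulated; 24 h post-dose; TNFa by ELISA; gain or loss of signal fitted bidirectionally vs DMSO baseline.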

Read-out in assay [11]: Vascular cell adhesion molecule 1 (VCAM1), VCAM1 (gene 7412)
The assay is described as follows: BSK_LPS_VCAM1: BioMAP Diversity Plus: LPS Assay for Vascular cell adhesion molecule 1 (VCAM1) Biomarker Activity (AID 2283086). To be noted: primary human HUVEC with PBMC; actives raise or lower the signal. The method, boiled down:
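ELISA read-out of VCAM-1 at 24 h post-dosing in an LPS-driven HUVEC/PBMC primary human co-culture; gain or loss of signal fitted bidirectionally against DMSO baseline. Cytotoxicity tracked in parallel cultures by SRB total-protein staining.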

Read-out in assay [12]: CD38, CD38 (gene 952)
As to the kind of experiment: BSK_SAg_CD38: BioMAP Diversity Plus: SAg Assay for CD38 Biomarker Activity (AID 2283087). To be noted: primary human HUVEC with PBMC; actives raise or lower the signal. The method, boiled down: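 Measures CD38 on a human endothelial/PBMC co-culture driven by SEB and TSST-1, 24 h after compound exposure, using ELISA with fluorescence detection; DMSO defines baseline for bidirectional curve fitting.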

Read-out in assay [13]: CD40, CD40 (gene 958)
As to the kind of experiment: BSK_SAg_CD40: BioMAP Diversity Plus: SAg Assay for CD40 Biomarker Activity (AID 2283088). To be noted: primary human HUVEC with PBMC; actives raise or lower the signal. Put shortly: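 HUVEC plus PBMC co-culture, superantigen-activated, with CD40 read by ELISA 24 h after dosing. Curves fitted in both directions against DMSO. Overt cytotoxicity checked by parallel SRB total-protein staining.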

Read-out in assay [14]: CD69, CD69 (gene 969)
As to the kind of experiment: BSK_SAg_CD69: BioMAP Diversity Plus: SAg Assay for CD69 Biomarker Activity (AID 2283089).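 As to AC50: cell surface CD69 protein quantified by ELISA with fluorescence detection.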 To be noted: primary human HUVEC with PBMC; actives raise or lower the signal. The method, boiled down:
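Values derive from bidirectional fitting relative to DMSO vehicle. Cells: umbilical vein endothelium plus peripheral blood mononuclear cells, treated 24 h before fluorescent ELISA for CD69.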

Read-out in assay [15]: Monocyte Chemoattractant Protein-1 (MCP1), CCL2 (gene 6347)
As to the kind of experiment: BSK_SAg_MCP1: BioMAP Diversity Plus: SAg Assay for Monocyte Chemoattractant Protein-1 (MCP1) Biomarker Activity (AID 2283090). As to conditions: primary human HUVEC with PBMC; actives raise or lower the signal. The method, boiled down:
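Values derive from bidirectional fitting of ELISA-measured MCP1 against DMSO controls. Readings were taken 24 h after dosing human vascular endothelial cells co-cultured with peripheral blood mononuclear cells under superantigen stimulation.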

Read-out in assay [16]: E-selectin (Homo sapiens) (UniProt P16581)
As to the kind of experiment: BSK_SAg_Eselectin: BioMAP Diversity Plus: SAg Assay for Eselectin Biomarker Activity (AID 2283091). To be noted: primary human HUVEC with PBMC; actives raise or lower the signal. Put shortly:
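Human umbilical vein endothelial cells co-cultured with peripheral blood mononuclear cells, SAg system. E-selectin is measured by ELISA 24 h after dosing and fitted bidirectionally against DMSO. Cytotoxicity is checked by SRB staining of parallel cultures.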

Read-out in assay [17]: Monokine induced gamma interferon (MIG), CXCL9 (gene 4283)
As to the kind of experiment: BSK_SAg_MIG: BioMAP Diversity Plus: SAg Assay for Monokine induced gamma interferon (MIG) Biomarker Activity (AID 2283092). As to conditions: primary human HUVEC with PBMC; actives raise or lower the signal. Put shortly: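 Values reflect bidirectional fitting of ELISA-measured MIG against DMSO vehicle, taken 24 h after dosing of a co-culture of human umbilical vein endothelial cells and peripheral blood mononuclear cells.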

The nature of assay [18]: BSK_SAg_PBMCCytotoxicity: PBMC Cytotoxicity Assessment in the BioMAP Diversity Plus: SAg Assay (AID 2283093).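 Also: PBMC viability measured as Alamar Blue reduction fluorescence at 546/580 nm; fitted both ways against DMSO so a hit may be loss or gain of signal.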 To be noted: primary human HUVEC with PBMC. Put shortly:
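Alamar Blue reduction (6 h, 546/580 nm) reports PBMC cytotoxicity after 90 h superantigen activation (SEB, TSST-1; 20 ng/mL final each) with 1 h compound pre-treatment. Gain or loss of signal fitted versus DMSO.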

Read-out in assay [19]: Interleukin-8 (IL8), CXCL8 (gene 3576)
As to the kind of experiment: BSK_SAg_IL8: BioMAP Diversity Plus: SAg Assay for Interleukin-8 (IL8) Biomarker Activity (AID 2283094). To be noted: primary human HUVEC with PBMC; actives raise or lower the signal. The method, boiled down:
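HUVEC/PBMC co-culture, 24 h post-dose; IL-8 by ELISA. Gain or loss of signal fitted bidirectionally vs DMSO baseline.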

Assay [20] can be described thus: BSK_LPS_SRB: Viability Assessment in the BioMAP Diversity Plus: LPS Assay (AID 2283079).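 Also: total protein by sulforhodamine B absorbance as a cytotoxicity measure; measured one day after compound addition; fitted in both directions against DMSO so loss or gain of signal counts.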 As to conditions: primary human HUVEC with PBMC. Put shortly: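 Co-culture of human umbilical vein endothelial cells and PBMC, read 24 h after dosing. Total protein by 0.1% SRB staining after 10% TCA fixation, absorbance at 560 nm; bidirectional fit against DMSO.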

Chain of E-selectin (Homo sapiens) (P16581 whole entry, looked up): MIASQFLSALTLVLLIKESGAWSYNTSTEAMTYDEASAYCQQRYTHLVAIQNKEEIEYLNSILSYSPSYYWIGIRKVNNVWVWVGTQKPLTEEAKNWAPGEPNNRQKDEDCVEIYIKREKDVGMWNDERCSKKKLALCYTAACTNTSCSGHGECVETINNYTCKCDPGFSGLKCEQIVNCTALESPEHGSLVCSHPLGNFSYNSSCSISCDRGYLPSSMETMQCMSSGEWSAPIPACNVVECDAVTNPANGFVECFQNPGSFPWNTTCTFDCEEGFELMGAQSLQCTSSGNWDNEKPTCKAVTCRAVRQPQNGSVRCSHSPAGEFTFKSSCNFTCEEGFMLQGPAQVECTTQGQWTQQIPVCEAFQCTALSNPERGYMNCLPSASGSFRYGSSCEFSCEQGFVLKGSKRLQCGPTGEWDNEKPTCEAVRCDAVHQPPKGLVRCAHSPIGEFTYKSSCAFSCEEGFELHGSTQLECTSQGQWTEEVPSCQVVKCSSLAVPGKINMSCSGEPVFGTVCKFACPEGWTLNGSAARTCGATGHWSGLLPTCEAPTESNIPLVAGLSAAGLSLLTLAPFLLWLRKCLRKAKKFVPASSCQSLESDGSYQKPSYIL
Chain of Tumor necrosis factor (Homo sapiens) (P01375 whole entry, looked up): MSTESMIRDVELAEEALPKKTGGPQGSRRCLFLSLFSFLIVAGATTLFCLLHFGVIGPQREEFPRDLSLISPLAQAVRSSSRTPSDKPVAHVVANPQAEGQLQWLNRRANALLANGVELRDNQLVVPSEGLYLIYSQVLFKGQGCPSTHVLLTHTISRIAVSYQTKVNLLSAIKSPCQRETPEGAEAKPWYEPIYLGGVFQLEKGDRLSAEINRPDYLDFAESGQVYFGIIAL

Take `Cc1cn([C@H]2C=C[C@@H](CO)O2)c(=O)[nH]c1=O`: the outcome in assay [1], in [2], in [3], in [4], in [5] and in [6] was inactive. The result in [7], in assay [8], in [9], in assay [10], in [11] and in assay [12] was inactive. Also, the result in [13], in assay [14], in assay [15], in [16], in assay [17] and in assay [18] was inactive. In addition, the result in [19] was inactive.

In the case of `Nc1nc(Cl)nc2c1ncn2[C@H]1C[C@H](O)[C@@H](CO)O1`, the outcome in [1], in [3], in [7], in assay [11], in [12] and in assay [17] was inactive. For the same compound, the result in [19] was inactive. The AC50 is 2290 nM (active) in assay [2]; 628 nM (active) in assay [4]; 814 nM (active) in [20]; 1680 nM (active) in assay [5]; 659 nM (active) in assay [6]; 1080 nM (active) in [8]. The AC50 was 5400 nM (active) in assay [10]; 1600 nM (active) in assay [13]; 4310 nM (active) in assay [14]; 3090 nM (active) in [15]; 9320 nM (active) in [16].

As for `NC1CCCCC1`, the result in [1], in assay [2], in assay [3], in [4], in [20] and in [5] was inactive. In addition, the outcome in assay [6], in [7], in [8], in assay [10], in [11] and in [12] was inactive. Moreover, the result in assay [13], in [14], in [15], in [16], in assay [17] and in assay [18] was inactive. Besides, in [19], the outcome was inactive.

For `Cc1ccc(C(C)(C)C)c(O)c1`, the outcome in [1], in assay [2], in assay [3], in [20], in assay [5] and in assay [6] was inactive. The outcome in [8], in [9], in [10], in assay [11], in [12] and in assay [13] was inactive. Also, the outcome in assay [14], in [15], in assay [16], in assay [17], in [18] and in [19] was inactive. For the same compound, the AC50 in assay [7] was 3090 nM (active).

Broadly, the AC50 is the concentration giving half of the maximal activity seen.
